Rows were chosen to be rich in hits. Some 3.4% of all compounds tested hit in one or more screens of this group.
GPR151 ag – human GPR151 activation; AID 1508602; PathHunter beta-arrestin GPR151 cells, luminescence; 650,000 tested, 1% active; activation, % at 11.2 µM; Q8TDV0; in the data active = activation above about 4.9%;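 note: 0% = median of compound wells and 100% = cells with positive control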
Target sequence (Q8TDV0 whole entry, looked up): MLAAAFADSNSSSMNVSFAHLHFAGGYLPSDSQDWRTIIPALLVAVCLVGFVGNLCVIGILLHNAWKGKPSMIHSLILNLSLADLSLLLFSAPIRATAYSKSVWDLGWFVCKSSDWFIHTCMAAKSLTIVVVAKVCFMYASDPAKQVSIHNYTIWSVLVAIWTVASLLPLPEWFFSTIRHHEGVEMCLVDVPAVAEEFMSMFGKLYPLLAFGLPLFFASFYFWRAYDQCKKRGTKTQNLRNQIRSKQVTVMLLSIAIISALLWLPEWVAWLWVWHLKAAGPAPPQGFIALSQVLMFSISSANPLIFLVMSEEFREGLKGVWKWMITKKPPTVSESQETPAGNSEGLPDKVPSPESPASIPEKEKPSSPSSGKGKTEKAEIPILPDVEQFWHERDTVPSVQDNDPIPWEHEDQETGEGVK
MITF inh – human MITF inhibition, primary screen; O75030; AlphaScreen MITF homodimerization, bead proximity signal; inhibition, % at 2.6 µM; 650,000 tested, 0.91% active; AID 1259374; in the data active = inhibition above about 50%;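 note: 0% = vehicle wells with protein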
FBW7 activator – activators of human E3 ligase FBW7; Q969H0; AlphaScreen FBW7–phospho-cyclin E peptide binding, activator screen; normalized activity (activation), % at 26.1 µM; 650,000 tested, 0.13% active; AID 1259310; in the data active = normalized activity above about 1.9%;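 note: purified mutant Fbw7 with reduced substrate affinity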
TEAD-YAP inh – TEAD-YAP interaction inhibition | HEK-TIYL cells, TEAD-Gal4/YAP UAS-luciferase luminescence | inhibition, % at 9.12 µM | 640,000 tested, 1.4% active | AID 1259422; in the data active = inhibition above about 32%;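 note: 0% = median of test compound wells and 100% = reference inhibitor wells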
Active calls of the source: *; ! = not confirmed by another sample.

SMILES	GPR151 ag	MITF inh	FBW7 activator	TEAD-YAP inh
CC(=O)C1=C(O)C(=O)N(c2nnn(C)n2)C1c1cccs1 (centres undefined)	-1	5	3.6*	-1
Cc1ccc(C(=O)O)cc1NC(=O)c1cc2cc(Cl)ccc2oc1=O	0	0	0	-1
Cn1c(Nc2nc(Nc3ccc(N4CCOCC4)cc3)c3ncn(-c4ccccc4)c3n2)nc2ccccc21	-2	2	0	33*
Oc1c(C(Nc2cccnc2)c2ccsc2)ccc2cccnc12 (centres undefined)	1	18	0	50*
CN(C)c1ccc(C2C=C(Nc3ccc(F)cc3)C(=O)N2c2ccc(F)cc2)cc1 (centres undefined)	1	13	0	-15
O=C(NCC1CCCO1)c1cc(Br)ccc1Cl (centres undefined)	3	3	0	12
COc1cc(C(=O)NN=C2CCCCCC2)cc(OC)c1OC	0	0	0	60*
N#CC(Cl)CNS(=O)(=O)c1ccc(Cl)cc1 (centres undefined)	-2	-1	0	47*
COc1ccc(/C=C2\N=C(c3ccc(F)cc3)OC2=O)c(OC)c1OC	0	4	0	-3
COc1cccc(OC)c1C(=O)Nc1nc2c(s1)CCCC2	1	9	1	-33
COc1ccccc1N(CC(N)=O)S(C)(=O)=O	-1	-2	0	-4
COc1ccc(-c2nccc(Nc3cc(OC)c(OC)c(OC)c3)n2)cn1	0	5	0	60*
O=C(CSc1nnc(-c2ccccc2)o1)c1ccc2c(c1)OCCO2	-1	-9	0	-6
CC(C)N(CCNc1nc(-c2ccc(C(N)=O)cc2)nc2c1ncn2-c1ccsc1)C(C)C	-1	12	0	61*
Cc1nnc(SCC(=O)N2CCC(c3noc4ccc(F)cc34)CC2)s1	1	-2	0	37*
O=C(Nc1ccc(Cl)cc1F)c1ccc(SCC(=O)N2CCOCC2)c([N+](=O)[O-])c1	-1	-1	0	-6
COC(=O)c1ccc2c(=O)n(CCc3ccc(S(N)(=O)=O)cc3)c(SCC(=O)c3ccccc3)nc2c1	-1	-7	0	-5
O=S(=O)(Cc1ccccc1Cl)NCCc1ccc(N2CCCC2)cc1	1	-4	-1	-13
Cc1noc(C)c1-c1nc(NCc2nc3ccccc3[nH]2)c2ncn(C(C)C)c2n1	1	-2	0	49*
COc1ccc(C(=O)Nc2nc3c(s2)CCCC3)c(OC)c1OC	-2	8	1	62*
COCCCNc1ncnc2c1cnn2-c1ccccc1	-1	10	0	43*
COc1cc2nc(Oc3ccccc3)nc(Nc3cc(OC)c(OC)c(OC)c3)c2cc1OC	5	10	0	56*
COc1cccc(CN2C(=O)C3C(C(=O)Nc4ccc(C(C)C)cc4)C4C=CC3(O4)C2C(=O)NC2CCCCC2C)c1 (centres undefined)	-1	7	0	4
CC1CCc2nc(NC(=O)c3cc(Cl)sc3Cl)sc2C1 (centres undefined)	-1	2	0	-45
COc1ccc(O)c(C2NC(=O)NC(C)=C2C(=O)OC(C)C)c1 (centres undefined)	0	3	0	-14
SMILES	GPR151 ag	MITF inh	FBW7 activator	TEAD-YAP inh
CC(=O)Nc1cccc(-c2cnc3c(NCC4CC4)nccn23)c1	-1	7	-1	80*
Cc1ccc(OCC(=O)c2cc(C)n(-c3ccccc3)c2C)c([N+](=O)[O-])n1	0	1	0	50*
COc1ccc(Cl)cc1N1C(=O)c2ccc(C(=O)O)cc2C1=O	1	14	0	2
CC12CN(CO)CC(C)(CN(Cc3ccccc3)C1)C2=O	1	7	2.6*	8
CCCN1CCC(NCc2ccccc2Br)CC1	-1	-3	0	-1
CCN1/C(=C/c2cc[n+](C)cc2)C=Cc2cc(C)ccc21	3	11	-1	81*
CC(=O)NC(c1ccc(C)cc1)c1cc(Cl)c2cccnc2c1O (centres undefined)	0	28	0	28
CC1=CC(C)(C)N2C(=O)C(=O)c3cc(O)cc1c32	-1	34	0	54*
c1ccc2[nH]c(CNc3nc(Nc4ccc(-n5ccnc5)cc4)nc4c3ncn4-c3ccsc3)nc2c1	-2	3	0	65*
CC(C)n1cnc2c(NC3CCN(Cc4ccccc4)CC3)nc(-c3ccc(C(=O)NC4CC4)cc3)nc21	2	1	0	52*
O=C(Nc1nccs1)c1cc2ccccc2o1	-9	-7	0	58*
CC(C)COCc1ccc(O)c2ncccc12	0	59*	-2	22
c1ccc(-n2cnc3c(NCc4nc5ccccc5[nH]4)nc(N4CCN(c5ccccn5)CC4)nc32)cc1	-2	-1	0	48*
O=[N+]([O-])c1ccc(Cl)cc1CN1CCN(CCO)CC1	3	13	0	-2
CC1(C)CC(=O)C2=C(C1)OC(N)=C(C#N)C2c1cc2ccccc2nc1Cl (centres undefined)	0	-17	0	2
COc1cc(/C=C2\Oc3c(ccc(O)c3CN3CCCCC3)C2=O)cc(OC)c1OC	2	13	0	32*
Cc1nc2nc[nH]n2c(=O)c1NS(=O)(=O)c1ccc(F)cc1	0	43	0	2
Fc1ccc(-c2cnn3c(NCc4cccs4)ccnc23)cc1	0	-10	-1	-47
COC(=O)C1=C(C)NC(C)=C(C#N)C1c1cccs1 (centres undefined)	-1	-12	0	35*!
CN(C)c1ccc(N2C(=O)CSC2=S)cc1	0	54*	0	6
CCCNc1ccc2ncc(-c3ccc(OC)c(OC)c3)n2n1	0	-21	0	34*
COc1ccc(OC)c(C2C(C#N)=C3N=C(N)c4c(sc5c4CCCCC5)N3C3=C2C(=O)CC(C)(C)C3)c1 (centres undefined)	2	6	0	11
CCOc1cc(/C=C(/C#N)C(=O)Nc2ccc(O)cc2)ccc1OC	0	8	0	44*
CCN(CC)c1ccc(/C=C2\SC(=S)N(CCCC(=O)O)C2=O)cc1	-1	24	0	92*
CC(=O)Nc1ccc(S(=O)(=O)N2CCN(Cc3ccccc3[N+](=O)[O-])CC2)cc1	1	-5	0	3
SMILES	GPR151 ag	MITF inh	FBW7 activator	TEAD-YAP inh
COc1ccc(C2(CC(=O)N3CCc4sccc4C3)CC(=O)N(C3CC3)C2=O)cc1 (centres undefined)	2	4	1	-12
Cc1nn(-c2ccccc2)c2ncc(C(=O)c3cc(F)ccc3O)cc12	-1	18	0	1
O=C(O)CCCCCN1C(=O)c2ccccc2C1=S	0	-1	0	2
Cc1nc(N2CCOCC2)sc1C(=O)NNC(=O)CCc1nc2ccccc2s1	-1	7	0	7
COc1ccccc1C(NC(=O)C1CCCCC1)c1ccc2cccnc2c1O (centres undefined)	1	8	-1	61*
O=C(Nc1ccc2c(c1)C(=O)NCCO2)c1ccc(Cl)cc1	0	-16	0	-77
Cc1ccccc1-n1c(O)c(/C=C2\C=CC=N2)c(=O)[nH]c1=O	-2	9	0	57*
Cc1cccc(OCC(=O)N2CCC(C(N)=O)CC2)c1C	-1	19	1	8
Cc1nc(NC(=O)c2sc3ccccc3c2Cl)sc1C	-8	7	0	87*
O=C(Nc1cc([N+](=O)[O-])ccc1F)c1cccc(Br)c1	1	-3	0	18
Cc1cc([N+](=O)[O-])ccc1NC(=O)c1ccoc1C	1	8	0	-10
CCN(CC)C(=O)C1CCCc2c1[nH]c1ccc(Cl)cc21 (centres undefined)	2	2	0	59*

Bioassay records deposited in PubChem BioAssay by The Scripps Research Institute Molecular Screening Center.
